Among the data in ChEMBL document CHEMBL3988442, “University of Dundee, Small-Polar-MMV Screening Library” (2021) are Percent Effect values, retold here.

Structures are written as SMILES.

One experiment is filed under the species Homo sapiens. The experiment is described as follows: To identify inhibition of the IFN signalling (Jak-Stat) pathway via expression of an eGFP reporter gene under the control of an IFN-stimulated response element (ISRE) containing MxA promoter. As to conditions: 30 µM. The class given is functional. Details: scale not given: direction of the effect not stated beside the values.
With `CCn1nc(C(=O)N2CCCC(n3cncn3)C2)ccc1=O` (stereo not drawn), the Percent Effect was -15.3%.

For `CNc1nc(C)c(C(=O)N2CCCCC2CN2CCCCCC2)s1` (stereo not drawn), the Percent Effect is -1.85%.

On to `CCOCC(=O)N1C[C@@H](O)[C@H](N(C)Cc2ccc(OC)cc2)C1`, for which the Percent Effect was 6.37%.

For the compound `c1cnc(NCc2ncn3c2CN(Cc2cccnc2)CCC3)nc1`, the Percent Effect came out at 2.98%.

As to `O=C1CCSCC(C(=O)N2CCOCC2)N1` (stereo not drawn), the Percent Effect turned out to be 16%.

As to `O=C(COCc1nc(-c2ccncc2)no1)N1CCCCCC1`, the Percent Effect worked out at 15.5%.

On to `CCc1csc(C2CCCN(C(=O)c3cnn(CC)c3)C2)n1` (stereo not drawn), for which the Percent Effect came to 6.86%.

For the compound `COc1ccc(CCC(=O)Nc2cccnc2N2CCCC2)cc1Br`, the Percent Effect was 13.8%.

With `CC(=O)c1ccc(N2CCCC(CO)(CCOc3ccccc3)C2)nc1` (stereo not drawn), the Percent Effect was 65.7%.

For `c1cncc(C2COC3(CCN(CC4CC4)CC3)C2)c1` (stereo not drawn), the Percent Effect is -13.5%.

As for `Cc1ccc2c(n1)N(CCn1cccn1)CCN(C(=O)NC1CC1)C2`, the Percent Effect is -2.83%.

Consider `Cc1cnn(C2CCCN(C(=O)c3cnc4ccccc4n3)C2)c1` (stereo not drawn), for which the Percent Effect worked out at 13%.

As to `CCCc1cc(=O)n(CC(N)=O)c(-n2nc(C)cc2C)n1`, the Percent Effect was found to be 32%.

With `Cc1cc(C)n(C2CCCN(C(=O)c3cc(C4CC4)on3)C2)n1` (stereo not drawn), the Percent Effect was -1.26%.

Regarding `Cc1ccc(Nc2nccc(C3CCCN(CC(=O)N(C)C)C3)n2)nc1` (stereo not drawn), the Percent Effect was -1.72%.

As to `CC(C)c1cccc(CSc2nnc(CN3CCCC3=O)o2)n1`, the Percent Effect is -2.67%.

Consider `N#Cc1ccc(OCCN2CCc3c(ncn3C3CC3)C2)cc1`, for which the Percent Effect was -0.819%.

Regarding `O=C(NCc1nncn1-c1ccccc1)C1CC(=O)N(CC2CC2)C1` (stereo not drawn), the Percent Effect was found to be 8.14%.

For the compound `CCc1nccn1C1CCCN(C(=O)Cc2n[nH]c3ccccc23)C1` (stereo not drawn), the Percent Effect stood at 1.26%.

`CN(Cc1ccsc1)C(=O)c1cccc(NS(C)(=O)=O)c1`: the Percent Effect turned out to be 14.4%.

On to `CNC(=O)CS(=O)(=O)Cc1coc(-c2ccc(OC)cc2)n1`, for which the Percent Effect stood at 7.16%.

In the case of `CC(C)CS(=O)(=O)CC(=O)N(C)Cc1ccc(OC(F)F)cc1`, the Percent Effect is 12.9%.

Consider `CN(Cc1ccccn1)C1COC2(CCN(Cc3cccnc3)CC2)C1` (stereo not drawn), for which the Percent Effect was 17.1%.

For the compound `COc1ccc(C2=C(C)C(N3CCc4ccccc4C3)=NS2(=O)=O)cc1`, the Percent Effect is 9.07%.

With `Cn1c(C2CC2)nc2c1CCN(CC(=O)Nc1nncs1)C2`, the Percent Effect was -9.48%.

Consider `Cc1cccc(CN2CCN(Cc3ccccc3)CC(O)C2)n1` (stereo not drawn), for which the Percent Effect is 4.22%.

Regarding `CCn1cc(CN2CCCN(C(=O)C3=NN(C)C(=O)CC3)CC2)cn1`, the Percent Effect is 29.5%.

Turning to `O=C(CN1CCc2cncnc2C1)NCCOc1ccccc1`, the Percent Effect amounted to 0.604%.

As for `Cc1ncsc1C(=O)N(C)CCc1ccncc1`, the Percent Effect was determined as 16.7%.

As for `N#Cc1cccc(CS(=O)(=O)NCC(O)Cc2ccccc2)c1` (stereo not drawn), the Percent Effect came to 6.52%.

Consider `Cc1ccc(-c2nc(CN3CCc4nn(C)c(=O)cc4C3)co2)cc1`, for which the Percent Effect turned out to be 11.3%.

As for `Cc1cc(C)n(CC2CCCN2CC(=O)N(C)C)n1` (stereo not drawn), the Percent Effect worked out at 3.86%.

On to `CN(C)S(=O)(=O)N1CCC(Oc2ccc(C#N)cc2)CC1`, for which the Percent Effect came out at 17.2%.

For the compound `CC(C)c1cc(NC(=O)CN2CCc3cncnc3C2)on1`, the Percent Effect is -5.17%.

In the case of `CCc1nc(CN(Cc2cccs2)CC2CCCO2)no1` (stereo not drawn), the Percent Effect is 10.4%.

In the case of `CCCN1CC(C(=O)Nc2ccccn2)CC1=O` (stereo not drawn), the Percent Effect was 15.4%.

Take `Cc1cnn(CCNCc2ccc(F)cc2Cl)c1`: the Percent Effect was -9.92%.

With `O=C(c1ccn(-c2cccc(F)c2)n1)N1CCCC(n2cccn2)C1` (stereo not drawn), the Percent Effect was determined as 2.64%.

As to `N#Cc1ccnc(N2CCN(C(=O)Cc3ccc4c(c3)CCO4)CC2)c1`, the Percent Effect is 1.61%.

A further experiment concerns the target T1, Tyrosyl-tRNA synthetase, putative (Trypanosoma cruzi (strain CL Brener)) (UniProt Q4DSP6).
T1 sequence (whole entry): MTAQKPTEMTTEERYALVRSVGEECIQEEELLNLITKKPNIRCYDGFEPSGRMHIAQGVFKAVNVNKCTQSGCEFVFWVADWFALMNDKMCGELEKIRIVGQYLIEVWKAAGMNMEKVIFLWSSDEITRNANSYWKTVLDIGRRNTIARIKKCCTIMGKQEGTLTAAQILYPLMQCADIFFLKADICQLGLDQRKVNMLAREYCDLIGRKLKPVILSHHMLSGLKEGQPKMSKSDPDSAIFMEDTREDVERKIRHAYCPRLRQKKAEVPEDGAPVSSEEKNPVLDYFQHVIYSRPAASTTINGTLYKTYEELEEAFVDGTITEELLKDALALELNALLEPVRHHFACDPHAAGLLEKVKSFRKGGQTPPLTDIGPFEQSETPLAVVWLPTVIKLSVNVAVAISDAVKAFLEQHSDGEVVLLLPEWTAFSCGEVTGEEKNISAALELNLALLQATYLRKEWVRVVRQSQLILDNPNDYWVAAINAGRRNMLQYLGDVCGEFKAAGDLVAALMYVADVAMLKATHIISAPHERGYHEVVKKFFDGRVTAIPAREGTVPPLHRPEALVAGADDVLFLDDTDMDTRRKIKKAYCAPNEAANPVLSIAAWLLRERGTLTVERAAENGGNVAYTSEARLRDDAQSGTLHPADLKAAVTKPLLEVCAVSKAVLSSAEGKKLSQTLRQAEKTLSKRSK
The experiment in a line: Trypanosoma cruzi tyrosyl tRNA synthetase (TcYRS) _High Tyrosine SOP. The class given is functional. Also noted: scale not given: in the data most compounds retested in dose-response had high values. As to conditions: 30 µM.
For `CCn1nc(C(=O)N2CCCC(n3cncn3)C2)ccc1=O` (stereo not drawn), the Percent Effect was determined as 0.952%.

For the compound `CNc1nc(C)c(C(=O)N2CCCCC2CN2CCCCCC2)s1` (stereo not drawn), the Percent Effect turned out to be 11.7%.

`CCOCC(=O)N1C[C@@H](O)[C@H](N(C)Cc2ccc(OC)cc2)C1`: the Percent Effect is 5.38%.

For `c1cnc(NCc2ncn3c2CN(Cc2cccnc2)CCC3)nc1`, the Percent Effect was found to be 8.91%.

As for `O=C1CCSCC(C(=O)N2CCOCC2)N1` (stereo not drawn), the Percent Effect amounted to 2.15%.

Turning to `O=C(COCc1nc(-c2ccncc2)no1)N1CCCCCC1`, the Percent Effect came out at 5.38%.

Consider `CCc1csc(C2CCCN(C(=O)c3cnn(CC)c3)C2)n1` (stereo not drawn), for which the Percent Effect amounted to 3.19%.

Turning to `COc1ccc(CCC(=O)Nc2cccnc2N2CCCC2)cc1Br`, the Percent Effect was 5.42%.

As for `CC(=O)c1ccc(N2CCCC(CO)(CCOc3ccccc3)C2)nc1` (stereo not drawn), the Percent Effect was 5.38%.

As for `c1cncc(C2COC3(CCN(CC4CC4)CC3)C2)c1` (stereo not drawn), the Percent Effect worked out at 8.91%.

As for `Cc1ccc2c(n1)N(CCn1cccn1)CCN(C(=O)NC1CC1)C2`, the Percent Effect was determined as 5.38%.

Turning to `Cc1cnn(C2CCCN(C(=O)c3cnc4ccccc4n3)C2)c1` (stereo not drawn), the Percent Effect came to 4.43%.

On to `CCCc1cc(=O)n(CC(N)=O)c(-n2nc(C)cc2C)n1`, for which the Percent Effect came out at 3.17%.

Regarding `Cc1cc(C)n(C2CCCN(C(=O)c3cc(C4CC4)on3)C2)n1` (stereo not drawn), the Percent Effect was found to be 1.91%.

Consider `Cc1ccc(Nc2nccc(C3CCCN(CC(=O)N(C)C)C3)n2)nc1` (stereo not drawn), for which the Percent Effect worked out at 11.7%.

On to `CC(C)c1cccc(CSc2nnc(CN3CCCC3=O)o2)n1`, for which the Percent Effect is 1.64%.

`N#Cc1ccc(OCCN2CCc3c(ncn3C3CC3)C2)cc1`: the Percent Effect was determined as 13.6%.

On to `O=C(NCc1nncn1-c1ccccc1)C1CC(=O)N(CC2CC2)C1` (stereo not drawn), for which the Percent Effect was 3.45%.

On to `CCc1nccn1C1CCCN(C(=O)Cc2n[nH]c3ccccc23)C1` (stereo not drawn), for which the Percent Effect was 2.08%.

As to `CN(Cc1ccsc1)C(=O)c1cccc(NS(C)(=O)=O)c1`, the Percent Effect is 8.74%.

As for `CNC(=O)CS(=O)(=O)Cc1coc(-c2ccc(OC)cc2)n1`, the Percent Effect is 2.65%.

As for `CC(C)CS(=O)(=O)CC(=O)N(C)Cc1ccc(OC(F)F)cc1`, the Percent Effect is -0.529%.

In the case of `CN(Cc1ccccn1)C1COC2(CCN(Cc3cccnc3)CC2)C1` (stereo not drawn), the Percent Effect was 5.32%.

As to `COc1ccc(C2=C(C)C(N3CCc4ccccc4C3)=NS2(=O)=O)cc1`, the Percent Effect is -122%.

As to `Cn1c(C2CC2)nc2c1CCN(CC(=O)Nc1nncs1)C2`, the Percent Effect came to 4.85%.

Turning to `Cc1cccc(CN2CCN(Cc3ccccc3)CC(O)C2)n1` (stereo not drawn), the Percent Effect was 8.99%.

For the compound `CCn1cc(CN2CCCN(C(=O)C3=NN(C)C(=O)CC3)CC2)cn1`, the Percent Effect is 5.71%.

As to `O=C(CN1CCc2cncnc2C1)NCCOc1ccccc1`, the Percent Effect was found to be 25.1%.

Consider `Cc1ncsc1C(=O)N(C)CCc1ccncc1`, for which the Percent Effect is 2.45%.

On to `N#Cc1cccc(CS(=O)(=O)NCC(O)Cc2ccccc2)c1` (stereo not drawn), for which the Percent Effect was determined as 0.546%.

As to `Cc1ccc(-c2nc(CN3CCc4nn(C)c(=O)cc4C3)co2)cc1`, the Percent Effect came to 3.45%.

On to `Cc1cc(C)n(CC2CCCN2CC(=O)N(C)C)n1` (stereo not drawn), for which the Percent Effect is -0.493%.

For the compound `CN(C)S(=O)(=O)N1CCC(Oc2ccc(C#N)cc2)CC1`, the Percent Effect is 2.1%.

Regarding `CC(C)c1cc(NC(=O)CN2CCc3cncnc3C2)on1`, the Percent Effect turned out to be 16.5%.

`CCc1nc(CN(Cc2cccs2)CC2CCCO2)no1` (stereo not drawn): the Percent Effect was -3.12%.

In the case of `CCCN1CC(C(=O)Nc2ccccn2)CC1=O` (stereo not drawn), the Percent Effect amounted to 2.65%.

As for `Cc1cnn(CCNCc2ccc(F)cc2Cl)c1`, the Percent Effect was found to be 1.98%.

With `O=C(c1ccn(-c2cccc(F)c2)n1)N1CCCC(n2cccn2)C1` (stereo not drawn), the Percent Effect is 0%.

For `N#Cc1ccnc(N2CCN(C(=O)Cc3ccc4c(c3)CCO4)CC2)c1`, the Percent Effect was 2.45%.
